Test results as given in PubChem BioAssay (EPA / NIEHS).
Calls of active or inactive are those of the source. Rule for the calls: active = hit-call score of the fitted dose curve at least 0.9, where 1 is the maximum; inactive = score below 0.9.

The compounds below were run on Glutathione S-Transferase (GSTA2), GSTA2 (gene 2939) (assay: LTEA_HepaRG_GSTA2: Life Technologies and Expression Analysis (LTEA) Assay for Glutathione S-Transferase (GSTA2) using HepaRG (AID 2283497)). Conditions: mRNA level, 48 h; actives raise or lower the signal.
Method in brief: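 Differentiated human HepaRG cells were exposed in duplicate for 48 h in serum-free induction medium, 8 points from 100 uM top in half-log steps, 0.5% DMSO. GSTA2 mRNA was measured by TaqMan qRT-PCR, normalized to ACTB, GAPDH and POLR2A; bidirectional fit versus DMSO.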
`CCC(C)OC(=O)N1CCCCC1CCO` (stereo not given) was tested, and the outcome was “inactive”.
For `CCCCOCCOCCOCc1cc2c(cc1CCC)OCO2`, the outcome was “inactive”.
For `CCOC(=O)COc1cc(-n2ncc(C(F)(F)F)c(C)c2=O)c(F)cc1Cl`, the outcome was “inactive”.
`CCCN(CCC)c1c([N+](=O)[O-])cc(C(F)(F)F)c(N)c1[N+](=O)[O-]` was tested, and the outcome was “inactive”.
In the case of `CC1(C)C(C=C(Cl)Cl)C1C(=O)OCc1cccc(Oc2ccccc2)c1` (stereo not given), the outcome is reported as “inactive”.

These compounds were tested on Glutamate-cysteine ligase catalytic (GCLC), GCLC (gene 2729) (assay: LTEA_HepaRG_GCLC: Life Technologies and Expression Analysis (LTEA) Assay for Glutamate-cysteine ligase catalytic (GCLC) using HepaRG (AID 2283498)). Conditions: mRNA level, 48 h; actives raise or lower the signal.
Method in brief: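 Differentiated HepaRG cells exposed 48 h in serum-free induction medium, eight-point half-log series topping at 100 uM in 0.5% DMSO, duplicates. GCLC mRNA by qRT-PCR normalized to ACTB, GAPDH and POLR2A, fitted bidirectionally versus DMSO.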
In the case of `C#C[C@]1(O)CC[C@H]2[C@@H]3CCC4=CC(=O)CC[C@@H]4[C@H]3CC[C@@]21CC`, the outcome is reported as “inactive”.
With `O=C(O)c1ccccc1` the outcome was “inactive”.
`COC(=O)c1ccccc1C(=O)O` was tested, and the outcome was “inactive”.
In the case of `CC(C)(C)[C@@H](O)[C@@H](Cc1ccc(Cl)cc1)n1cncn1`, the outcome is reported as “inactive”.
With `c1ccc2[nH]c(-c3cscn3)nc2c1` the AC50 was 50 µM (active).
With `N[C@@H](Cc1cc(I)c(Oc2ccc(O)c(I)c2)c(I)c1)C(=O)O` the AC50 was 40 µM (active).
In the case of `CCOC(=O)c1ccc(O)cc1`, the outcome is reported as “inactive”.
For `O=C(Nc1ccc([N+](=O)[O-])cc1Cl)c1cc(Cl)ccc1O`, the AC50 was 4.26 µM (active).
For `COC(=O)c1ccc(I)cc1S(=O)(=O)NC(=O)Nc1nc(C)nc(OC)n1`, the outcome was “inactive”.
In the case of `CCCN(CCC)C(=O)SCC`, the outcome is reported as “inactive”.
In the case of `CCCCC(CC)COC(=O)c1ccccc1C(=O)O` (stereo not given), the outcome is reported as “inactive”.
For `C[C@]12C[C@H](O)[C@H]3[C@@H](CCC4=CC(=O)CC[C@@]43C)[C@@H]1CC[C@@H]2C(=O)CO`, the outcome was “inactive”.
In the case of `S=C([S-])NCCNC(=S)[S-].[Mn+2]`, the outcome is reported as “inactive”.
`O=C(O)C1(C(=O)Nc2ccc(Cl)cc2Cl)CC1` was tested, and the AC50 was 50 µM (active).
`C=CCOC(Cn1ccnc1)c1ccc(Cl)cc1Cl` (stereo not given) was tested, and the AC50 was 88.7 µM (active).
For `CCCOC(=O)NCCCN(C)C`, the outcome was “inactive”.
For `COCCO`, the outcome was “inactive”.
`C#CCOC(=O)[C@@H](C)Oc1ccc(Oc2ncc(Cl)cc2F)cc1` was tested, and the outcome was “inactive”.
In the case of `CC(=O)[C@H]1CC[C@H]2[C@@H]3CCC4=CC(=O)CC[C@]4(C)[C@H]3CC[C@]12C`, the AC50 is reported as 91.1 µM (active).
In the case of `CCN(CC)C(=O)c1cccc(C)c1`, the outcome is reported as “inactive”.
In the case of `COc1c(Cl)ccc(Cl)c1C(=O)O`, the outcome is reported as “inactive”.
`CCCCCOC(=O)COc1cc(N2C(=O)C3=C(CCCC3)C2=O)c(F)cc1Cl` was tested, and the outcome was “inactive”.
For `CCC(C)OC(=O)N1CCCCC1CCO` (stereo not given), the outcome was “inactive”.
In the case of `CCCCOCCOCCOCc1cc2c(cc1CCC)OCO2`, the outcome is reported as “inactive”.
In the case of `CCOC(=O)COc1cc(-n2ncc(C(F)(F)F)c(C)c2=O)c(F)cc1Cl`, the outcome is reported as “inactive”.
With `CCCN(CCC)c1c([N+](=O)[O-])cc(C(F)(F)F)c(N)c1[N+](=O)[O-]` the outcome was “inactive”.
`CC1(C)C(C=C(Cl)Cl)C1C(=O)OCc1cccc(Oc2ccccc2)c1` (stereo not given) was tested, and the outcome was “inactive”.

Each compound was assayed on growth arrest and DNA damage 45 (GADD45G), GADD45G (gene 10912) (assay: LTEA_HepaRG_GADD45G: Life Technologies and Expression Analysis (LTEA) Assay for growth arrest and DNA damage 45 (GADD45G) using HepaRG (AID 2283499)). Conditions: mRNA level, 48 h; actives raise or lower the signal.
Method in brief: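 Gain or loss of GADD45G mRNA, quantified by TaqMan qRT-PCR against three housekeeping genes, is fitted in both directions relative to 0.5% DMSO. Human HepaRG cultures receive test chemical for 48 h at up to 100 uM.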
With `C#C[C@]1(O)CC[C@H]2[C@@H]3CCC4=CC(=O)CC[C@@H]4[C@H]3CC[C@@]21CC` the outcome was “inactive”.
In the case of `O=C(O)c1ccccc1`, the outcome is reported as “inactive”.
With `COC(=O)c1ccccc1C(=O)O` the outcome was “inactive”.
With `CC(C)(C)[C@@H](O)[C@@H](Cc1ccc(Cl)cc1)n1cncn1` the outcome was “inactive”.
For `c1ccc2[nH]c(-c3cscn3)nc2c1`, the outcome was “inactive”.
For `N[C@@H](Cc1cc(I)c(Oc2ccc(O)c(I)c2)c(I)c1)C(=O)O`, the outcome was “inactive”.
In the case of `CCOC(=O)c1ccc(O)cc1`, the outcome is reported as “inactive”.
With `O=C(Nc1ccc([N+](=O)[O-])cc1Cl)c1cc(Cl)ccc1O` the outcome was “inactive”.
`COC(=O)c1ccc(I)cc1S(=O)(=O)NC(=O)Nc1nc(C)nc(OC)n1` was tested, and the outcome was “inactive”.
With `CCCN(CCC)C(=O)SCC` the outcome was “inactive”.
For `CCCCC(CC)COC(=O)c1ccccc1C(=O)O` (stereo not given), the outcome was “inactive”.
For `C[C@]12C[C@H](O)[C@H]3[C@@H](CCC4=CC(=O)CC[C@@]43C)[C@@H]1CC[C@@H]2C(=O)CO`, the outcome was “inactive”.
`S=C([S-])NCCNC(=S)[S-].[Mn+2]` was tested, and the AC50 was 4.33 µM (active).
In the case of `O=C(O)C1(C(=O)Nc2ccc(Cl)cc2Cl)CC1`, the AC50 is reported as 90.1 µM (active).
With `C=CCOC(Cn1ccnc1)c1ccc(Cl)cc1Cl` (stereo not given) the AC50 was 91.6 µM (active).
With `CCCOC(=O)NCCCN(C)C` the outcome was “inactive”.
`COCCO` was tested, and the outcome was “inactive”.
For `C#CCOC(=O)[C@@H](C)Oc1ccc(Oc2ncc(Cl)cc2F)cc1`, the outcome was “inactive”.
For `CC(=O)[C@H]1CC[C@H]2[C@@H]3CCC4=CC(=O)CC[C@]4(C)[C@H]3CC[C@]12C`, the AC50 was 23 µM (active).
`CCN(CC)C(=O)c1cccc(C)c1` was tested, and the outcome was “inactive”.
For `COc1c(Cl)ccc(Cl)c1C(=O)O`, the outcome was “inactive”.
`CCCCCOC(=O)COc1cc(N2C(=O)C3=C(CCCC3)C2=O)c(F)cc1Cl` was tested, and the outcome was “inactive”.
For `CCC(C)OC(=O)N1CCCCC1CCO` (stereo not given), the outcome was “inactive”.
For `CCCCOCCOCCOCc1cc2c(cc1CCC)OCO2`, the AC50 was 4.83 µM (active).
With `CCOC(=O)COc1cc(-n2ncc(C(F)(F)F)c(C)c2=O)c(F)cc1Cl` the outcome was “inactive”.
In the case of `CCCN(CCC)c1c([N+](=O)[O-])cc(C(F)(F)F)c(N)c1[N+](=O)[O-]`, the outcome is reported as “inactive”.
`CC1(C)C(C=C(Cl)Cl)C1C(=O)OCc1cccc(Oc2ccccc2)c1` (stereo not given) was tested, and the outcome was “inactive”.

What follows are compounds tested on Glutamate-cysteine ligase regulatory (GCLM), GCLM (gene 2730) (assay: LTEA_HepaRG_GCLM: Life Technologies and Expression Analysis (LTEA) Assay for Glutamate-cysteine ligase regulatory (GCLM) using HepaRG (AID 2283500)). Conditions: mRNA level, 48 h; actives raise or lower the signal.
Method in brief: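 Human liver HepaRG cultures receive test chemicals for 48 hours at up to 100 uM in 0.5% DMSO. GCLM expression is measured by qRT-PCR and analysed for increases or decreases against vehicle.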
In the case of `C#C[C@]1(O)CC[C@H]2[C@@H]3CCC4=CC(=O)CC[C@@H]4[C@H]3CC[C@@]21CC`, the outcome is reported as “inactive”.
With `O=C(O)c1ccccc1` the outcome was “inactive”.
`COC(=O)c1ccccc1C(=O)O` was tested, and the outcome was “inactive”.
With `CC(C)(C)[C@@H](O)[C@@H](Cc1ccc(Cl)cc1)n1cncn1` the outcome was “inactive”.
In the case of `c1ccc2[nH]c(-c3cscn3)nc2c1`, the outcome is reported as “inactive”.
For `N[C@@H](Cc1cc(I)c(Oc2ccc(O)c(I)c2)c(I)c1)C(=O)O`, the outcome was “inactive”.
For `CCOC(=O)c1ccc(O)cc1`, the outcome was “inactive”.
With `O=C(Nc1ccc([N+](=O)[O-])cc1Cl)c1cc(Cl)ccc1O` the outcome was “inactive”.
With `COC(=O)c1ccc(I)cc1S(=O)(=O)NC(=O)Nc1nc(C)nc(OC)n1` the outcome was “inactive”.
With `CCCN(CCC)C(=O)SCC` the outcome was “inactive”.
In the case of `CCCCC(CC)COC(=O)c1ccccc1C(=O)O` (stereo not given), the outcome is reported as “inactive”.
`C[C@]12C[C@H](O)[C@H]3[C@@H](CCC4=CC(=O)CC[C@@]43C)[C@@H]1CC[C@@H]2C(=O)CO` was tested, and the outcome was “inactive”.
With `S=C([S-])NCCNC(=S)[S-].[Mn+2]` the AC50 was 8.92 µM (active).
In the case of `O=C(O)C1(C(=O)Nc2ccc(Cl)cc2Cl)CC1`, the outcome is reported as “inactive”.
In the case of `C=CCOC(Cn1ccnc1)c1ccc(Cl)cc1Cl` (stereo not given), the outcome is reported as “inactive”.
In the case of `CCCOC(=O)NCCCN(C)C`, the outcome is reported as “inactive”.
In the case of `COCCO`, the outcome is reported as “inactive”.
For `C#CCOC(=O)[C@@H](C)Oc1ccc(Oc2ncc(Cl)cc2F)cc1`, the outcome was “inactive”.
With `CC(=O)[C@H]1CC[C@H]2[C@@H]3CCC4=CC(=O)CC[C@]4(C)[C@H]3CC[C@]12C` the outcome was “inactive”.
With `COc1c(Cl)ccc(Cl)c1C(=O)O` the outcome was “inactive”.
In the case of `CCCCCOC(=O)COc1cc(N2C(=O)C3=C(CCCC3)C2=O)c(F)cc1Cl`, the outcome is reported as “inactive”.
With `CCC(C)OC(=O)N1CCCCC1CCO` (stereo not given) the outcome was “inactive”.
With `CCCCOCCOCCOCc1cc2c(cc1CCC)OCO2` the outcome was “inactive”.
In the case of `CCOC(=O)COc1cc(-n2ncc(C(F)(F)F)c(C)c2=O)c(F)cc1Cl`, the outcome is reported as “inactive”.
`CCCN(CCC)c1c([N+](=O)[O-])cc(C(F)(F)F)c(N)c1[N+](=O)[O-]` was tested, and the AC50 was 28.6 µM (active).
In the case of `CC1(C)C(C=C(Cl)Cl)C1C(=O)OCc1cccc(Oc2ccccc2)c1` (stereo not given), the outcome is reported as “inactive”.
